Measured values reported in PubChem BioAssay AID1159580 (chemical genetic matrix, 2015).
In all, about 5,500 compounds went through this assay and about 2,000 (36%) were called active. About 18% were inconclusive and are not listed. Rule as the data show it: active = normalized growth mostly below about 0.91 (no sharp cut-off); inconclusive = no clear call, values can overlap the other calls; inactive = mostly above about 0.92. The list shows a part of the results.

Assay: chemical genetic growth profiling, strain panel (AID 1159580);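 also: tested at 20 µM; growth read once vehicle control cultures reached saturation at 30 °C; 1 = growth at the plate median or of vehicle wells; lower values mean less growth of the strain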
Conditions: growth OD

Measured: normalized growth

COC(=O)CCC(C)[C@H]1CCC2C3C(C[C@H](O)[C@@]21C)[C@@]1(C)CC[C@@H](O)C[C@H]1C[C@H]3O (stereo not given in full)
inactive: S. cerevisiae deletion strains, locus YJR075W, strain HOC1, hits give low values 0.986 | S. cerevisiae deletion strains, locus YKL009W, strain mrt4, hits give low values 1.02 | S. cerevisiae deletion strains, locus YKL068W, hits give low values 1 | S. cerevisiae deletion strains, locus YKL085W, strain MDH1 (second series), hits give low values 1.01 | S. cerevisiae deletion strains, locus YKL085W, strain MDH1, hits give low values 1.01 | S. cerevisiae deletion strains, locus YKL160W, strain elf1, hits give low values 1.03 | S. cerevisiae deletion strains, locus YKR001C, strain vps1, hits give low values 1 | S. cerevisiae deletion strains, locus YKR026C, strain gcn3, hits give low values 1.03 | S. cerevisiae deletion strains, locus YKR091W, strain srl3, hits give low values 1.01 | S. cerevisiae deletion strains, locus YLL001W, strain dnm1, hits give low values 1.03 | S. cerevisiae deletion strains, locus YLL026W, hits give low values 1.01 | S. cerevisiae deletion strains, locus YLL041C, strain sdh2, hits give low values 1.01 | S. cerevisiae deletion strains, locus YLR027C, strain aat2, hits give low values 1.01 | S. cerevisiae deletion strains, locus YLR039C, strain RIC1, hits give low values 1.13 | S. cerevisiae deletion strains, locus YLR058C, strain SHM2, hits give low values 1.01 | S. cerevisiae deletion strains, locus YLR102C, strain apc9, hits give low values 1.03 | S. cerevisiae deletion strains, locus YLR113W, strain HOG1, hits give low values 0.975 | S. cerevisiae deletion strains, locus YLR221C, strain rsa3, hits give low values 1.02 | S. cerevisiae deletion strains, locus YLR258W, strain gsy2, hits give low values 1.03 | S. cerevisiae deletion strains, locus YLR262C, strain YPT6 (second series), hits give low values 1.02 | S. cerevisiae deletion strains, locus YLR262C, strain YPT6, hits give low values 1.09 | S. cerevisiae deletion strains, locus YLR268W, strain sec22, hits give low values 1.01 | S. cerevisiae deletion strains, locus YLR320W, strain mms22, hits give low values 1.04 | S. cerevisiae deletion strains, locus YLR330W, strain CHS5, hits give low values 1.01 | S. cerevisiae deletion strains, locus YLR342W, strain FKS1 (second series), hits give low values 1.02 | S. cerevisiae deletion strains, locus YLR342W, strain FKS1, hits give low values 1.01 | S. cerevisiae deletion strains, locus YLR357W, strain rsc2, hits give low values 1.03 | S. cerevisiae deletion strains, locus YLR370C, strain arc18, hits give low values 1.01 | S. cerevisiae deletion strains, locus YLR371W, strain rom2, hits give low values 1.02 | S. cerevisiae deletion strains, locus YLR384C, strain iki3, hits give low values 1 | S. cerevisiae deletion strains, locus YLR418C, strain cdc73, hits give low values 0.932 | S. cerevisiae deletion strains, locus YML016C, strain PPZ1, hits give low values 1.04 | S. cerevisiae deletion strains, locus YML032C, strain rad52, hits give low values 1.01 | S. cerevisiae deletion strains, locus YML120C, strain ndi1, hits give low values 1.02 | S. cerevisiae deletion strains, locus YML124C, strain tub3, hits give low values 1.02 | S. cerevisiae deletion strains, locus YMR058W, strain fet3, hits give low values 1.02 | S. cerevisiae deletion strains, locus YMR078C, strain ctf18, hits give low values 1.04 | S. cerevisiae deletion strains, locus YMR125W, strain sto1, hits give low values 1.03 | S. cerevisiae deletion strains, locus YMR129W, hits give low values 1.01 | S. cerevisiae deletion strains, locus YMR205C, strain PFK2, hits give low values 1.02 | S. cerevisiae deletion strains, locus YMR223W, strain ubp8, hits give low values 0.996 | S. cerevisiae deletion strains, locus YMR231W, strain pep5, hits give low values 1.01 | S. cerevisiae deletion strains, locus YMR263W, strain SAP30, hits give low values 1.01 | S. cerevisiae deletion strains, locus YMR307W, strain GAS1, hits give low values 0.86 | S. cerevisiae deletion strains, locus YNL067W, strain RPL9B, hits give low values 1 | S. cerevisiae deletion strains, locus YNL071W, strain lat1, hits give low values 1.01 | S. cerevisiae deletion strains, locus YNL128W, strain TEP1, hits give low values 1.02 | S. cerevisiae deletion strains, locus YNL153C, strain GIM3, hits give low values 0.988 | S. cerevisiae deletion strains, locus YNL183C, strain NPR1, hits give low values 0.955 | S. cerevisiae deletion strains, locus YNL209W, strain ssb2, hits give low values 1.02 | S. cerevisiae deletion strains, locus YNL233W, strain BNI4, hits give low values 0.957 | S. cerevisiae deletion strains, locus YNL248C, strain rpa49, hits give low values 1.04 | S. cerevisiae deletion strains, locus YNL250W, strain rad50, hits give low values 1.01 | S. cerevisiae deletion strains, locus YNL271C, strain bni1, hits give low values 1.02 | S. cerevisiae deletion strains, locus YNL298W, strain CLA4, hits give low values 0.993 | S. cerevisiae deletion strains, locus YNL307C, strain MCK1, hits give low values 1.03 | S. cerevisiae deletion strains, locus YNL322C, strain KRE1 (second series), hits give low values 1.03 | S. cerevisiae deletion strains, locus YNL322C, strain KRE1, hits give low values 1.02 | S. cerevisiae deletion strains, locus YNR049C, strain mso1, hits give low values 1.01 | S. cerevisiae deletion strains, locus YNR052C, strain pop2, hits give low values 1.01 | S. cerevisiae deletion strains, locus YOL006C, strain TOP1, hits give low values 0.974 | S. cerevisiae deletion strains, locus YOL012C, strain htz1 0.777 | S. cerevisiae deletion strains, locus YOL147C, strain pex11, hits give low values 1.03 | S. cerevisiae deletion strains, locus YOR001W, strain rrp6, hits give low values 0.985 | S. cerevisiae deletion strains, locus YOR061W, strain CKA2, hits give low values 1.04 | S. cerevisiae deletion strains, locus YOR069W, strain VPS5, hits give low values 1.06 | S. cerevisiae deletion strains, locus YOR070C, strain gyp1, hits give low values 0.995 | S. cerevisiae deletion strains, locus YOR080W, strain dia2, hits give low values 1.01 | S. cerevisiae deletion strains, locus YOR083W, strain WHI5, hits give low values 1.03 | S. cerevisiae deletion strains, locus YOR106W, strain vam3, hits give low values 1.01 | S. cerevisiae deletion strains, locus YOR136W, strain idh2, hits give low values 1.02 | S. cerevisiae deletion strains, locus YOR144C, strain elg1, hits give low values 1.02 | S. cerevisiae deletion strains, locus YOR184W, strain ser1, hits give low values 0.986 | S. cerevisiae deletion strains, locus YOR231W, strain MKK1, hits give low values 0.991 | S. cerevisiae deletion strains, locus YOR265W, strain rbl2, hits give low values 1.01 | S. cerevisiae deletion strains, locus YOR270C, strain vph1, hits give low values 0.913 | S. cerevisiae deletion strains, locus YOR290C, strain snf2, hits give low values 0.977 | S. cerevisiae deletion strains, locus YOR316C, strain cot1, hits give low values 1.03 | S. cerevisiae deletion strains, locus YPL051W, strain arl3, hits give low values 1.01 | S. cerevisiae deletion strains, locus YPL078C, strain atp4, hits give low values 1.03 | S. cerevisiae deletion strains, locus YPL106C, strain sse1, hits give low values 1.05 | S. cerevisiae deletion strains, locus YPL240C, strain hsp82, hits give low values 1 | S. cerevisiae deletion strains, locus YPL241C, strain CIN2, hits give low values 1.02 | S. cerevisiae deletion strains, locus YPL256C, strain CLN2, hits give low values 0.981 | S. cerevisiae deletion strains, locus YPR119W, strain clb2, hits give low values 1.03 | S. cerevisiae deletion strains, locus YPR141C, strain kar3, hits give low values 1.03 | S. cerevisiae deletion strains, locus YPR163C, strain tif3, hits give low values 1.03 | S. cerevisiae deletion strains, locus YPR167C, strain met16, hits give low values 1.03 | S. cerevisiae deletion strains, strain wtn01, hits give low values 1.01 | S. cerevisiae strains, strain wild type, hits give low values 1.02
